Screens from PubChem.
Shown are actives, neighbours in structure and some others; about 19% of the full set was active somewhere.
TDP1 cell CPT – DT40-hTDP1 cell growth loss with CPT. 12% of 420,000 active. Potency, µM (series often up to 46.2 µM), without a hit: top-dose activity change, negative = growth inhibition, hits mostly inhibitors. chicken DT40 Tdp1-/-;hTDP1 cells + 20 nM CPT, ATP luminescence, 48 h; also: potency is read from the fitted curve at half-maximal effect; % is scaled to controls: 0 for no effect and ±100 for the full control effect; nearly all actives have a fitted effect of over 55% in size
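Chicken DT40 Tdp1-/- cells complemented with human TDP1, 400 cells/well, exposed to compounds plus 20 nM camptothecin for at least 48 h at 37 C; viability read as ATP content by CellTiter-Glo luminescence.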
TGFb SMAD3 inh – blocks TGF-b signaling; HepG2 CAGA-GFP TGF-b/SMAD3 reporter, GFP fluorescence, 18 h; TGF-beta stimulated, 500 pg/mL final; Potency, µM (doses to about 46.1 µM), for the others: at the top dose activity, negative = inhibition, actives largely listed as inhibitors; 1.2% of 410,000 active; AID 588855; also: potency is read from the fitted curve at half-maximal effect; % is scaled to controls: 0 for no effect and ±100 for the full control effect; nearly all actives have a fitted effect of over 65% in size
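Cell-based qHTS in HEPG2 carrying a CAGA-GFP Smad reporter; compounds added before 500 pg/mL final TGF-beta, 18 h incubation at 37 degrees C, GFP fluorescence quantified per cell by imaging cytometry.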
TDP1 cell noCPT – qHTS for Inhibitors of human tyrosyl-DNA phosphodiesterase 1 (TDP1): qHTS in cells in absence of CPT; DT40 Tdp1-/- hTDP1 cells, no CPT, ATP luminescence, 48 h; Potency, µM (series often up to 46.2 µM), for the others: at the highest dose activity change, negative = growth inhibition, actives largely listed as inhibitors; AID 686978, 2013; 15% of 420,000 active; also: potency is read from the fitted curve at half-maximal effect; % is scaled to controls: 0 for no effect and ±100 for the full control effect; nearly all actives have a fitted effect of over 55% in size
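Luminescent ATP content (CellTiter-Glo) served as the growth readout. Knockout chicken DT40 cells expressing human TDP1 were exposed to compounds without camptothecin for a minimum 48 hr at 37 °C.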
IL1B secr inh – inhibitors of inflammasome signaling (IL-1 beta secretion); THP-1 LPS/ATP IL-1B secretion, AlphaLISA, 16 h; stronger effect = lower value; activity change, % at 57.5 µM; 4.7% of 360,000 active; AID 743279; in the data active = activity change below about -50%; inconclusive = mostly about -30% to -49%; also: % is scaled to controls: 0 for no effect and ±100 for the full control effect
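THP-1 cells pretreated 1 hr with compounds (up to 57.5 uM final), then stimulated with LPS (250 ng/mL final) plus ATP (1.25 mM final); secreted IL-1B measured by AlphaLISA after 16 hr, decreased signal indicating inhibition.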
ASM inhibitor – blocks human secretory acid sphingomyelinase | 0.006% of 340,000 active | placental ASM, HMU-PC fluorogenic substrate, 60 min | P17405 | Potency, µM (titrated, usually from 57.5 µM), without a hit: top-dose activity change, negative = inhibition, actives largely listed as inhibitors; also: potency is read from the fitted curve at half-maximal effect
Target sequence (P17405 47-631 limits assumed): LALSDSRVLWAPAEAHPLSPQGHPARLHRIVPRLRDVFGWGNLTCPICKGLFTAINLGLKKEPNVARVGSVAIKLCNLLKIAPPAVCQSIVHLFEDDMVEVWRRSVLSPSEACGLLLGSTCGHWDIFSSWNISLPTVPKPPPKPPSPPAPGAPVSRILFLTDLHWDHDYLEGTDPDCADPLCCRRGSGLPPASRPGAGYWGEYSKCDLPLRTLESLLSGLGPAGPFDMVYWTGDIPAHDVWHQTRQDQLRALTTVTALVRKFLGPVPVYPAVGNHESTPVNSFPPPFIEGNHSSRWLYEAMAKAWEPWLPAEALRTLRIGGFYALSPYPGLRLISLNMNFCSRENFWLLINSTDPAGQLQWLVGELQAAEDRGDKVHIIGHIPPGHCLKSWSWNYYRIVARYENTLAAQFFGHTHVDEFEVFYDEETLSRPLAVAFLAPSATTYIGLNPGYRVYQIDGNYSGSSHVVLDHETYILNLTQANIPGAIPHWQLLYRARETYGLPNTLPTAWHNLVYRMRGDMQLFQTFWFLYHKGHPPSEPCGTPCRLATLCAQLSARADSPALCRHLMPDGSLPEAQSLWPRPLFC
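Steps: dispense placental human ASM, pin compound, wait 10 min at room temperature, add HMU-PC0 substrate at 9 uM final, incubate 60 min at 37 °C, add stop solution raising pH to 10, read fluorescence.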
HepG2 tox – HepG2 cytotoxicity, counter-screen for TGF-b inhibitors. 0.76% of 410,000 active. AID 588856. HepG2 CAGA-GFP viability, ATP luminescence, 18 h. Potency, µM (top dose mostly 46.1 µM), inactives show at the top dose activity change, negative = cytotoxicity, usual class: cytotoxic; also: potency is read from the fitted curve at half-maximal effect
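HepG2 CAGA-GFP cells (1000/well, DMEM with 1% FBS) received compound, then TGF-beta at 500 pg/mL final, and were incubated 18 hours at 37 degrees C. Viability was read by CellTiter-Glo luminescence. Media-only wells were set as complete cell-killing and DMSO as no toxicity.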
* marks the source's active call; other numbers are inactive results; [ ] = dose if it differs, or a comment. Unless noted, calls follow the shape of the dose curve; as a rule, active = well fitted curve in the direction sought with a large enough effect; inconclusive = small, poorly fitted or top-dose-only effect, or another doubt; inactive = no such curve, though single readings can be large; an effect the other way counts as inactive or inconclusive.

What do the screens show for `CCCCN(C)CCNC(=O)c1cc(=O)[nH]c2ccc(S(=O)(=O)N3CCCCCC3)cc12`?
TDP1 cell CPT: -11%; TGFb SMAD3 inh: -14%; TDP1 cell noCPT: -1%; HepG2 tox: 0%

How did O=C1C=C(c2ccccc2)C[C@H](c2cccs2)[C@H]1n1nnc([N+](=O)[O-])n1 do in these assays?
TDP1 cell CPT: 6.5µM*; TGFb SMAD3 inh: -31%; TDP1 cell noCPT: 5.8µM*; IL1B secr inh: -73*; ASM inhibitor: -9%; HepG2 tox: 2%

Results for O=S(=O)(Cc1ccc(Cl)cc1)N1CCN(Cc2ccc3c(c2)OCO3)CC1 ?
TDP1 cell CPT: 8%; TGFb SMAD3 inh: 12%; TDP1 cell noCPT: -23%; IL1B secr inh: 8; ASM inhibitor: 0%; HepG2 tox: 3%

How did Cc1ccc(C(C(=O)NC2CCCCC2)N(Cc2ccco2)C(=O)Cc2c[nH]c3ccccc23)o1 (stereo not given) do in these assays?
TDP1 cell CPT: inconclusive; TGFb SMAD3 inh: inconclusive; TDP1 cell noCPT: inconclusive; IL1B secr inh: -77*; ASM inhibitor: -6%; HepG2 tox: 3%

How did COc1ccc(-n2nc3c(c2NC(=O)C2CC(=O)N(c4ccccc4)C2)CS(=O)(=O)C3)cc1 (stereo not given) do in these assays?
TDP1 cell CPT: -6%; TGFb SMAD3 inh: -2%; TDP1 cell noCPT: -4%; IL1B secr inh: inactive; ASM inhibitor: 3%; HepG2 tox: -25%

What do the screens show for `CC1CCc2c(sc3ncnc(N4CCOCC4)c23)C1` (stereo not given)?
TDP1 cell CPT: inconclusive; TGFb SMAD3 inh: 5%; TDP1 cell noCPT: inconclusive; IL1B secr inh: 5; ASM inhibitor: 1%; HepG2 tox: -30%

What do the screens show for `COC(=O)c1c(NC(=O)COC(=O)c2ccccc2O)sc2c1CCCCC2`?
TDP1 cell CPT: 13%; TGFb SMAD3 inh: 0%; TDP1 cell noCPT: -16%; IL1B secr inh: 20; ASM inhibitor: 0%; HepG2 tox: 8%

Results for COc1ccc(/C=N/NC(=O)c2cc(-c3ccccc3)nc3ccccc23)c(C(=O)O)c1OC ?
TDP1 cell CPT: -16%; TGFb SMAD3 inh: 1%; TDP1 cell noCPT: -23%; IL1B secr inh: 1; ASM inhibitor: 2%; HepG2 tox: -4%

How did O=c1c(N2CCOCC2)c(N2CCOCC2)c1=O do in these assays?
TDP1 cell CPT: -6%; TGFb SMAD3 inh: inconclusive; TDP1 cell noCPT: -4%; IL1B secr inh: 0; ASM inhibitor: 2%; HepG2 tox: -14%

What do the screens show for `Cc1ccc(S(=O)(=O)Nc2ccc(N(C)C)cc2)cc1`?
TDP1 cell CPT: -24%; TGFb SMAD3 inh: -9%; TDP1 cell noCPT: inconclusive; IL1B secr inh: -21; ASM inhibitor: -2%; HepG2 tox: 35%

Results for Nc1ncnc2c1ncn2[C@@H]1O[C@H](COS(=O)(=O)O)[C@@H](O)[C@H]1O ?
TDP1 cell CPT: inconclusive; TGFb SMAD3 inh: -10%; TDP1 cell noCPT: 18µM*; IL1B secr inh: 29; ASM inhibitor: 3%; HepG2 tox: 4%

How did CCN(CC)Cc1c(O)ccc2c(=O)c(-c3ccccc3)coc12 do in these assays?
TDP1 cell CPT: 9.2µM*; TGFb SMAD3 inh: 0%; TDP1 cell noCPT: inconclusive; IL1B secr inh: -12; ASM inhibitor: 125%; HepG2 tox: -4%

Results for CCCN(CC1CC1)C(=O)COC(=O)c1oc2ccc(OCC)cc2c1C ?
TDP1 cell CPT: -18%; TGFb SMAD3 inh: inconclusive; TDP1 cell noCPT: 6.5µM*; IL1B secr inh: -4; ASM inhibitor: -5%; HepG2 tox: -41%

How did COc1ccccc1NS(=O)(=O)c1ccc(C(=O)N2CC(C)OC(C)C2)cc1 (stereo not given) do in these assays?
TDP1 cell CPT: inconclusive; TGFb SMAD3 inh: -2%; TDP1 cell noCPT: -5%; IL1B secr inh: 15; ASM inhibitor: 7%; HepG2 tox: 1%

What do the screens show for `CC(C)Nc1cc(C(F)(F)F)nc(-c2ccccn2)n1`?
TDP1 cell CPT: 18µM*; TGFb SMAD3 inh: -21%; TDP1 cell noCPT: 18µM*; IL1B secr inh: -16; ASM inhibitor: 0%; HepG2 tox: -8%

Results for COc1cc(C)c(CN2CCOc3ccc(C(O)c4cccnc4)cc3C2)cc1C (stereo not given) ?
TDP1 cell CPT: -5%[9.04 µM]; TDP1 cell noCPT: 18µM*

How did C(=N\Nc1nc2ccccc2[nH]1)/c1ccc2c(c1)OCCO2 do in these assays?
TDP1 cell CPT: inconclusive; TGFb SMAD3 inh: inconclusive; TDP1 cell noCPT: inconclusive; IL1B secr inh: 41; ASM inhibitor: -1%; HepG2 tox: -53%

What do the screens show for `Cc1ccc(C)c(N2CCN(C(C(=O)NC3CCCC3)c3ccco3)CC2)c1` (stereo not given)?
TDP1 cell CPT: inconclusive; TDP1 cell noCPT: 12µM*; IL1B secr inh: -55*

Results for CN(C(=O)c1ccc(NC(=O)Cc2ccc(NC(=O)C3CCN(C(=O)CCc4ccccc4)CC3)cc2)cc1)C1CC1 ?
TDP1 cell CPT: 26µM*; TGFb SMAD3 inh: -12%; TDP1 cell noCPT: 18µM*; IL1B secr inh: -9; ASM inhibitor: 3%; HepG2 tox: -14%

Results for COc1ccc(C(=O)CSc2nnc(CCc3ccccc3)n2-c2ccccc2)cc1 ?
TDP1 cell CPT: 16µM*; TGFb SMAD3 inh: -27%; TDP1 cell noCPT: 15µM*; IL1B secr inh: -17; ASM inhibitor: -15%; HepG2 tox: -2%

How did Cc1cc(C)cc(NC(=O)Cn2nnc(C(=O)NCc3ccc(F)cc3)c2N)c1 do in these assays?
TDP1 cell CPT: 21µM*; TGFb SMAD3 inh: -13%; TDP1 cell noCPT: inconclusive; IL1B secr inh: 3; ASM inhibitor: 2%; HepG2 tox: -9%

What do the screens show for `Cc1ccc(S(=O)(=O)Nc2ccc3c(c2)OCCO3)c(C)c1NS(C)(=O)=O`?
TDP1 cell CPT: inconclusive; TGFb SMAD3 inh: -2%; TDP1 cell noCPT: 10µM*; IL1B secr inh: 8; ASM inhibitor: -3%; HepG2 tox: 3%

What do the screens show for `CN1/C(=C\C(=S)Nc2ccccc2)C(C)(C)c2ccccc21`?
TDP1 cell CPT: 10µM*; TGFb SMAD3 inh: -28%; TDP1 cell noCPT: 2.1µM*; IL1B secr inh: inconclusive; ASM inhibitor: 6%; HepG2 tox: -39%

Results for Cc1cccc2c(SCC(=O)NCC3CCCO3)nc(-c3ccc(F)cc3)nc12 (stereo not given) ?
TDP1 cell CPT: -15%; TGFb SMAD3 inh: -3%; TDP1 cell noCPT: -11%; IL1B secr inh: 0; ASM inhibitor: 1%; HepG2 tox: 2%
